From PubChem
This is a sample that favours compounds with a hit; in the whole collection about 9.3% have one here.
HCV inhibitor – inhibitors of hepatitis C virus infection; Huh7.5.1 HCVcc-Cre infection, luciferase reporter, 44 h; Potency, µM (titrated, usually from 41.8 µM), for the others: at the highest dose activity change, negative = inhibition, hits mostly inhibitors; 340,000 tested, 3.4% active; further: potency means the concentration at half of the fitted maximal effect
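Cells (1,000/well) were plated 4 h before compound, then infected with HCVcc-Cre virus (~0.5 moi). After 44 h further culture, infection was read as luciferase luminescence following a 15 min substrate incubation at room temperature.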
VACV Venus inh – vaccinia inhibition (Venus reporter) | Vaccinia virus Venus reporter expression, fluorescence | Potency, µM (series often up to 36.5 µM), for inactives: at the highest dose activity change, negative = inhibition, usual class: inhibitors | 330,000 tested, 0.46% active; calls by dose curve; tested in A549 cells; further: potency means the concentration at half of the fitted maximal effect; nearly all actives have a fitted effect of over 30% in size
VACV mCherry inh – vaccinia inhibition (mCherry reporter) | 310,000 tested, 0.63% active | Vaccinia virus mCherry reporter infection, fluorescence | Potency, µM (doses to about 36.5 µM), inactives show top-dose activity change, negative = inhibition, usual class: inhibitors; calls by dose curve; tested in A549 cells; further: potency means the concentration at half of the fitted maximal effect; nearly all actives have a fitted effect of over 35% in size
Sm TGR block – S. mansoni TGR enzyme inhibition. Potency, µM (series often up to 114 µM), for inactives: top-dose activity change, negative = inhibition, usual class: inhibitors. 360,000 tested, 3% active. AID 485364. purified TGR, DTNB reduction, TNB absorbance 405 nm; further: potency means the concentration at half of the fitted maximal effect; nearly all actives have a fitted effect of over 60% in size
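Kinetic colorimetric format: TGR-catalysed, NADPH-driven DTNB reduction monitored via TNB absorbance. Enzyme dispensed at 20 nM; compound exposure 15 min at room temperature before reaction start.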
HCMV inh – human cytomegalovirus inhibition | HFF cells, HCMV-luciferase reporter, 72 h; active compounds read low | activity change, negative = inhibition, % at 57.5 µM | 410,000 tested, 4.5% active | AID 1259415; in the data active means activity change below about -60%; inconclusive means no clear call, values can overlap the other calls; inactive means above about -39%
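After 16 h attachment at 37C, HFF cells received test compound and HCMV-luciferase (1 PFU/cell); reporter luminescence read 72 h later, data normalized against buffer-only and known inhibitor Salinomycin.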
FMDV inh – blocks foot and mouth disease virus. FMDV antiviral cell-based qHTS. Potency, µM (doses to about 57.9 µM), without a hit: at the top dose activity change, negative = inhibition, most hits filed as inhibitors. 410,000 tested, 1.2% active. AID 1159524; calls by dose curve; tested in HEK293T cells; further: read-out not given here; potency means the concentration at half of the fitted maximal effect; nearly all actives have a fitted effect of over 45% in size
The depositor's hits bear a star; i = inactive; ? = inconclusive; nt = no result shown; + = active, no number; ! = not confirmed by another sample; [ ] = another dose, or the depositor's remark. Unless noted, the call rests on the fitted dose curve; in most records, active means well fitted curve in the direction sought with a large enough effect; inconclusive means small, poorly fitted or top-dose-only effect, or another doubt; inactive means no such curve, though single readings can be large; an effect the other way counts as inactive or inconclusive. On the % scale 0 is the no-effect control and ±100 the full control effect.

SMILES | HCV inhibitor | VACV Venus inh | VACV mCherry inh | Sm TGR block | HCMV inh | FMDV inh
Cc1cc2cc(CN(Cc3cccs3)C(=S)NCc3ccco3)c(=O)[nH]c2cc1C | 11µM* | -19% | -28% | -9% | -1 | -29%
N#Cc1c(C(F)(F)F)cc(-c2cccs2)nc1SCC(=O)Nc1cccc(Br)c1 | nt | ? | ? | 12% | -70* | 0%
COc1ccc(-c2cc(C(=O)OCC(=O)N3CCCCC3)c3ccccc3n2)cc1OC | ? | -20% | i | nt | 18 | 1%
C[N+](C)(C)CCCNC(=O)c1ccc(/C=N/O)nc1 | 2% | nt | nt | 0% | -1 | -21%
COc1cc(-c2csc(CCn3nc(C)cc3C)n2)cc(OC)c1OC | ? | -6% | -8% | -13% | 6 | ?
Cc1ccc(NC(=O)CSC(C)C(=O)OCC(=O)N2CCN(C(=O)c3ccco3)CC2)cc1 (stereo not given) | 11% | 3% | i | 50µM* | -22 | 11%
CCN(CC)c1ccc2nc3ccc(N)cc3[n+](-c3ccccc3)c2c1 | 5µM* | i | i | -31% | nt | ?
CCCC(=O)Oc1ccccc1C1SCc2cc(C)c(C)cc2CS1 | -26% | -14% | -1% | 3% | -60* | -18%
COc1cc2c(cc1OC)CN(C(=O)CSC1=NCCS1)CC2 | nt | -25% | -15% | nt | -69* | ?
O=[N+]([O-])c1ccc(Nc2nc(N/N=C\c3ccc4c(c3)OCO4)nc(N3CCCCC3)n2)cc1 | ? | nt | nt | 9% | -8 | -21%
COc1ccc(NS(=O)(=O)c2cc(NC(=O)CC(C)(C)C)ccc2N2CCCC2)cc1 | -25% | nt | nt | 2% | -23 | 49%
Cc1cccc(N2CCN(C(=O)c3ccc(NS(=O)(=O)c4ccc5[nH]c(=O)[nH]c5c4)cc3)CC2)c1C | -16% | -20% | -3% | -5% | -67* | 12%
O=C(NCc1ccc(F)cc1)c1ccc(CS(=O)(=O)Cc2ccccc2F)o1 | ? | -16% | -6% | 40µM* | -30 | ?
Cc1ccccc1NS(=O)(=O)c1cc(C(=O)N2CCCC2)ccc1Cl | nt | -2% | i | ? | 14 | -3%
Cc1ccccc1-n1c(SCC(=O)NC(N)=O)nc2sc(-c3ccccc3)cc2c1=O | ? | -28% | ? | 1% | -71* | -7%
Clc1ccccc1CN1CCN(/N=C/c2ccncc2)CC1 | ? | nt | nt | 11% | ? | ?
CN(C)Cc1c(O)ccc2c1O/C(=C\C=C\c1ccccc1)C2=O | -11% | 14% | 3% | 11µM* | -65* | -18%
CC(C)C(OC(=O)CCC(=O)Nc1nccs1)C(=O)NC1CCCCC1 (stereo not given) | 24% | -11% | -4% | 4% | ? | -18%
O=S(=O)(c1ccc2c(c1)OCCO2)N1CCN(S(=O)(=O)c2ccco2)CC1 | nt | nt | nt | nt | -10 | -15%
COCCNC(=O)NC1(C(F)(F)F)Oc2ccc(Cl)cc2O1 (stereo not given) | ? | nt | nt | -21% | 55 | ?
COc1ccc(-c2csc(NC(=S)NC(=O)/C=C/c3ccco3)n2)cc1Br | -27% | ? | -3% | -32% | -73* | -9%
Cc1cccc(NC(=O)CCC(=O)N/N=C/c2ccc(O)cc2O)c1 | ? | -9% | 6.3µM* | -2% | 100 | -11%
Cn1c(=O)c(C(=O)COC(=O)c2cc(C3CC3)nc3ccccc23)c(N)n(Cc2ccccc2)c1=O | 3.5µM* | -20% | i | -2% | 6 | ?
CCC(C(=O)N1CCC2(CC1)OCCO2)n1c2ccccc2c2nc(=O)cc(C)n21 (stereo not given) | 20% | -21% | -4% | 2% | 16 | -9%
O=C(CCN1CCN(c2ccccc2)CC1)N/N=C/c1ccc(O)c(O)c1O | ? | nt | nt | nt | ? | -26%
SMILES | HCV inhibitor | VACV Venus inh | VACV mCherry inh | Sm TGR block | HCMV inh | FMDV inh
Fc1ccc(CNCCCSc2nnnn2-c2ccccc2)cc1 | nt | -7% | 3% | -1% | -17 | 0%
COc1ccc(C)cc1NC(=O)COC(=O)Cc1c[nH]c2ccccc12 | nt | -9% | -3% | nt | 12 | -19%
Cc1ccc(C)c(NC(=O)CSc2c3c(nc4ccc(Cl)cc24)CCCC3)c1 | nt | -21% | -24% | 1% | -74* | -16%
Cc1cc(N/N=C/c2cccc(Cl)c2)nc(NCc2ccccc2)n1 | 13µM* | ? | ? | -13% | -2 | -21%
CN1C(=O)Cc2cc(S(=O)(=O)N3CCN(c4ccc(Cl)cc4)CC3)ccc21 | -6% | -5% | -21% | -2% | +! | -18%
COc1cc(OC)c(NC(=O)/C=C/C(=O)O)cc1Cl | 5% | 8% | i | 50µM* | 18 | -6%
Cc1ccc(S(=O)(=O)NCC2CCC(C(=O)NCCCOC(C)C)CC2)cc1 (stereo not given) | 0%[0.335 µM] | -6% | -15% | 16% | ? | 4%
COc1cccc(NC(=O)NC2CCCc3ccccc32)c1 (stereo not given) | ? | -17% | i | 9% | -67* | 6%
CCOc1ccc(C(=O)NCC(c2ccc3c(c2)OCO3)N2CCN(c3ccccc3F)CC2)cc1 (stereo not given) | nt | -3% | -2% | 2% | 11 | -25%
CCOC(=O)C1CCCN(C(=O)c2ccc(S(=O)(=O)N3CCCC3)cc2)C1 (stereo not given) | ? | -6% | -10% | -7% | 10 | -19%
Cc1nc(N/N=C/c2ccc(O)cc2O)cc(N2CCOCC2)n1 | -18% | ? | 1.1µM* | 5% | ? | -9%
O=C(Nc1ccc(S(=O)(=O)N2CCCC2)cc1)c1ccc(CN2CCOCC2)cc1 | 6.3µM* | -17% | -27% | -10% | -81* | 16µM*
CCOC(=O)N1CCc2c(sc3c2c(=O)n(-c2ccc(CC)cc2)c(=O)n3CC(=O)Nc2ccc(C)cc2)C1 | nt | -21% | -14% | -5% | ? | -2%
CCCS(=O)(=O)c1ncc(Cl)c(C(=O)N2CCN(c3ccc(OC)cc3)CC2)n1 | nt | -9%[7.34 µM] | -16%[7.34 µM] | 11µM* | -103* | -12%
CCOC(=O)c1c(C)nc2sc3c(=O)n(-c4ccc(C(C)=O)cc4)nnc3c2c1-c1ccc(OC)cc1 | 8.9µM* | -7% | -24% | -1% | -13 | -4%
Cn1cc(S(=O)(=O)N2CCCCC2)cc1C(=O)N1CCN(c2ccc(F)cc2)CC1 | nt | -10% | -10% | 1% | 7 | 0%
COC(=O)C1=C(C(=O)OC)C(C(=O)OC)C(C(=O)OC)C(C(=O)OC)(C(=O)OC)C(C(=O)OC)=C1C(=O)OC (stereo not given) | ? | ? | ? | nt | 11 | 40µM*
CCN(CC)S(=O)(=O)c1cc(NC(=O)Cn2ncc(Cl)c(Cl)c2=O)ccc1C | ? | ? | ? | 0.56µM* | -79* | -93%
COc1ccc(C2=NN(C(C)=O)C(c3cccs3)C2)cc1OC (stereo not given) | 14% | -17% | ? | 10% | 67 | 20%
COc1cc(-c2nnc(SCCOc3cc(C)cc(C)c3)o2)cc(OC)c1OC | nt | -4% | -17% | 35µM* | 0 | -13%
